Data from paper PMC5540273 (PLoS ONE, 2017).

What was measured:
Details in all cases: concentration: 1 μM,replicates: in singlicate; n = 1
PIK3C2G = system: PIK3C2G
PIK3CA = system: PIK3CA
PIK3CB = system: PIK3CB
PIK3CD = system: PIK3CD
PIK3CG = system: PIK3CG
PIK4CB = system: T1, PIK4CB
T1 construct: gene PI4KB

PIKFYVE = system: PIKFYVE
PIM1 = system: PIM1
PIM2 = system: PIM2
PIM3 = system: PIM3
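Further: KINOMEscan kinase panel screen.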

| SMILES | %Inh (PIK3C2G) [%] | %Inh (PIK3CA) [%] | %Inh (PIK3CB) [%] | %Inh (PIK3CD) [%] | %Inh (PIK3CG) [%] | %Inh (PIK4CB) [%] | %Inh (PIKFYVE) [%] | %Inh (PIM1) [%] | %Inh (PIM2) [%] | %Inh (PIM3) [%] |
| --- | --- | --- | --- | --- | --- | --- | --- | --- | --- | --- |
| COc1cc2nccc(Nc3ccc(Oc4ccccc4)cc3)c2cc1OC.Cl [GI261656] | 0 | 0 | 0 | 0 | 0 | 0 | 5 | 0 | 0 | 0 |
| c1ccc(Oc2ccc(Nc3ccnc4ccc(-c5ccccn5)cc34)cc2)cc1 [GW407034] | 0 | 0 | 27 | 0 | 0 | 0 | 0 | 9 | 0 | 0 |
| CN1CCN(CCCNc2nccc(-c3c(-c4ccc(F)cc4)nn4cc(C(N)=O)ccc34)n2)CC1 [GW622475] | 0 | 0 | 0 | 0 | 0 | 0 | 94.2 | 25 | 0 | 8 |
| O=C1NCCc2[nH]c(-c3ccncc3)cc21 | 0 | 7 | 45 | 0 | 12 | 20 | 38 | 28 | 23 | 37 |
| CS(=O)c1ccc(-c2coc3ccc(-c4n[nH]c(=O)o4)cc23)cc1 (stereo not shown) | 49 | 46 | 41 | 35 | 78 | 43 | 64 | 87 | 82 | 84 |
| C[C@@H]1CCN(C(=O)N2CCCC2)C[C@@H]1N(C)c1ncnc2[nH]ccc12 | 0 | 2 | 26 | 2 | 14 | 7 | 3 | 0 | 0 | 0 |
| CN(c1cccc(CNc2nc(Nc3ccc4c(c3)CC(=O)N4)ncc2C(F)(F)F)c1)S(C)(=O)=O | 0 | 0 | 0 | 0 | 0 | 0 | 31 | 12 | 0 | 3 |
| C[C@@H](Oc1cc(-n2cnc3cc(-c4cnn(C)c4)ccc32)sc1C(N)=O)c1ccccc1Cl [GSK580432] | 0 | 0 | 0 | 32 | 24 | 0 | 61 | 20 | 0 | 18 |
| O=c1[nH]cc(-c2ccc(O)cc2)c2sc(-c3ccncc3)cc12 [GSK1033723] | 20 | 0 | 13 | 39 | 7 | 0 | 0 | 0 | 13 | 0 |
| CCn1c(-c2nonc2N)nc2cncc(CNC3CCNCC3)c21.Cl [SB-747651] | 0 | 0 | 0 | 2 | 0 | 15 | 0 | 93.4 | 81 | 80 |
| O=C(Nc1cccc(C(F)(F)F)c1)c1cccc(Oc2ccc3nccn3n2)c1 | 13 | 98.1 | 0 | 17 | 94.2 | 39 | 0 | 0 | 7 | 0 |
| Cc1cccc2c(-c3ccncc3)c(-c3ccc(F)cc3)nn12.Cl [GW461487] | 0 | 0 | 0 | 0 | 0 | 0 | 0 | 18 | 0 | 0 |
| COc1ccc(Nc2nccc(N3CCC(NC(=O)c4cccc(C#N)c4)C3)n2)cc1 (stereo not shown) [GSK1379730] | 0 | 0 | 0 | 25 | 0 | 0 | 0 | 0 | 0 | 0 |
| Cl.Cl.NC[C@H](CC1CCCCC1)NC(=O)c1ccc(-c2ccnc3[nH]ccc23)s1 [GSK1581428] | 0 | 0 | 0 | 0 | 0 | 0 | 0 | 0 | 0 | 0 |
| NC(=O)c1ccc(-c2cc3ncnc(SCC(=O)O)c3s2)cc1 | 20 | 0 | 15 | 0 | 0 | 0 | 42 | 7 | 22 | 22 |
| CCOC(=O)N1CCC(n2cnc(-c3ccc(F)cc3)c2-c2ccnc(N)n2)CC1 [SB-219952] | 69 | 15 | 0 | 16 | 64 | 59 | 37 | 9 | 0 | 1 |

| SMILES | %Inh (PIK3C2G) [%] | %Inh (PIK3CA) [%] | %Inh (PIK3CB) [%] | %Inh (PIK3CD) [%] | %Inh (PIK3CG) [%] | %Inh (PIK4CB) [%] | %Inh (PIKFYVE) [%] | %Inh (PIM1) [%] | %Inh (PIM2) [%] | %Inh (PIM3) [%] |
| --- | --- | --- | --- | --- | --- | --- | --- | --- | --- | --- |
| COc1cc2ncn(-c3cc(OCC4CCCCC4)c(C(N)=O)s3)c2cc1OC [GSK204559] | 38 | 0 | 0 | 0 | 5 | 0 | 0 | 0 | 0 | 11 |
| CC(=O)c1c(-c2ccncc2)[nH]c(-c2ccncc2)c1C [GW493036] | 0 | 0 | 0 | 38 | 0 | 0 | 26 | 11 | 0 | 9 |
| CNC(=O)c1ccccc1Nc1nc(Nc2cccc(CS(C)(=O)=O)c2)ncc1C.O=CO [GSK1520489] | 0 | 0 | 0 | 0 | 20 | 12 | 0 | 18 | 0 | 0 |
| Cn1ccc2ncnc(Oc3ccc(NC(=O)Nc4cccc(C(F)(F)F)c4)c(Cl)c3)c21 | 5 | 0 | 19 | 0 | 0 | 0 | 29 | 12 | 1 | 15 |
| O=C(NCC1CC1)c1ccc(-c2cc(C(=O)NC3CC3)ccc2F)cc1 [GW810445] | 0 | 0 | 0 | 0 | 0 | 0 | 6 | 9 | 0 | 0 |
| Cc1n[nH]c2cc(Nc3ccnc(Nc4cccc(CN5CCOCC5)c4)n3)ccc12 [GW682569] | 0 | 3 | 7 | 9 | 6 | 81 | 23 | 0 | 0 | 0 |
| O=C(Nc1n[nH]c2cc(-c3ccco3)ccc12)C1CC1 [SB-737447] | 17 | 0 | 0 | 0 | 0 | 18 | 1 | 6 | 0 | 22 |
| CCn1c(-c2nonc2N)nc2cncc(Br)c21 [SB-738004] | 12 | 0 | 21 | 34 | 11 | 5 | 39 | 89 | 0 | 62 |
| CN1CCN(CCNc2nc3cc(Oc4ccc(NC(=O)Nc5cc(C(F)(F)F)ccc5F)cc4)ccc3[nH]2)CC1.Cl.Cl [GW768504] | 0 | 0 | 0 | 0 | 0 | 0 | 0 | 10 | 2 | 0 |
| Cn1ccc2ncnc(Oc3ccc(NC(=O)Nc4cnn(C(C)(C)C)c4)c(Cl)c3)c21 | 8 | 10 | 0 | 14 | 7 | 0 | 0 | 0 | 7 | 0 |
| CC(=O)Nc1nc2cnc(Nc3cc(NC(=O)c4cccc(CC(C)(C)C#N)c4)ccc3C)nc2s1 | 60 | 11 | 66 | 54 | 8 | 27 | 0 | 16 | 8 | 22 |
| COc1cccc(CNC(=O)NC2CCN(c3ccnc(Nc4cc(OC)c(OC)c(OC)c4)n3)C2)c1 (stereo not shown) [GSK1379765] | 0 | 0 | 83 | 35 | 0 | 67 | 0 | 0 | 0 | 0 |
| Cn1ccc2ncnc(Oc3ccc(NC(=O)Nc4cccc(C(F)(F)F)c4)c(F)c3)c21 | 0 | 0 | 0 | 0 | 0 | 0 | 13 | 19 | 0 | 8 |
| COc1cccc(OC)c1C(=O)Nc1cccc(-c2nn3ccccc3c2-c2ccnc(Nc3cccc(F)c3)n2)c1 [GSK361065] | 24 | 0 | 0 | 1 | 0 | 0 | 42 | 10 | 0 | 13 |
| CCN1CCN(CCCC(=O)Nc2n[nH]c3nc(-c4ccc(O)cc4)c(Br)cc23)CC1 [SB-731579] | 16 | 0 | 0 | 44 | 6 | 16 | 14 | 57 | 89 | 72 |
